The list shows a part of the results. Records with an inconclusive call do not appear. Calls of active or inactive are those of the source. Calls follow the shape of the full dose curve.
% is scaled to controls: 0 for no effect and ±100 for the full control effect; potency is read from the fitted curve at half-maximal effect.

This assay relates to Hepatitis C virus NS3/4A protease. The assay is described as follows: Selectivity profile for inhibitors of NSP2Pro chikungunya virus (CHIKV): NS34A-HCV Counterscreen (AID 1964106). Also: nearly all actives have a fitted effect of over 55% in size. The note with it: HCV NS3/4A protease biochemical counterscreen; series mostly up to 50.9 µM; activity change, negative = inhibition: at the top concentration. The text has this:
PI: Natalia J. Martinez Ph.D.
National Center for Advancing Translational Sciences (NCATS),
National Institute of Health (NIH), Rockville, Maryland
Chikungunya virus (CHIKV) is a mosquito-borne RNA virus that has emerged as one of the most important global arboviral threats in the last decade. Although the first CHIKV vaccine has recently been FDA approved for use in healthy adults at increased risk, to date, there are no available antiviral drugs for CHIKV infection. CHIKV nsP2 protease plays a crucial role in the processing of the viral polypeptide precursor to release enzymes required for viral replication, thus making it a promising drug target for antiviral discovery. Here, we established a high-throughput pipeline to identify small molecule inhibitors of nsP2 proteolytic activity. The pipeline is composed of a suite of 1,536-well in vitro assays to support quantitative high-throughput (qHTS) screening campaigns. Specifically, we developed a fluorescence resonance energy transfer (FRET)-based assay using a fluorogenic peptide substrate encompassing an endogenous cleavage site and purified recombinant protease domain (nsP2pro). Using this assay, we interrogated ~37,000 small molecules, including those in drug repurposing libraries as well as chemically diverse and medicinal chemistry-friendly compounds. Hits were selected for follow-up validation against full-length nsP2 and an additional peptide. FRET-based 1,536-well assays for papain, hepatitis C virus NS3-4A, and human furin proteases were implemented to characterize compound selectivity. […] Novel compounds were identified to be potential nsP2 inhibitors and molecular docking analyses were performed to explain the binding mode of selected hits. In vitro antiviral activity was evaluated against a subset of compounds using a high-throughput CHIKV infection assay. To our knowledge, the pipeline presented here is unprecedented for CHIKV antiviral discovery research.
PROTOCOL TABLE (as described by Inglese J, Shamu CE and Guy RK. 2007)
SEQUENCE No. (e.g., 1, 2, 3, etc.); […] (e.g., Cells, Incubation, Reagent, etc.); VALUE; DESCRIPTION.
1; Enzyme; 2 uL; 1,536-well solid-bottom, black plate (Greiner Bio One).
2; Compounds; 20 nL; Echo 655 acoustic dispenser (Beckman Coulter).
3; Incubation; 15 min; room temperature in the dark.
4: Reagent; 2 uL; Ac-DE-[Lys(5-TAMRA)]-EE-[Abu-psi(COO)Ala]-S-[Lys(ECLIPSE-7)]-amide.
5; Detection; Fluorescence; time 0, ViewLux microplate reader (PerkinElmer) 525 nm excitation, 598/25 nm emission
6; Incubation; 15 min; room temperature
7; Detection; Fluorescence; time 15; ViewLux microplate reader (PerkinElmer), 525 nm excitation, 598/25 nm emission.
NOTES (numbers refer to sequence numbers above).
1. Two microliter of NS3-4A HCV enzyme solution (5 nM final concentration) in assay buffer (20 mM Tris-HCl pH 8.0, 150 mM NaCl, with 0.01% Tween 20) were dispensed into a 1,536-well solid-bottom black plate (Greiner Bio One) using the Kalypsys Pintool Station.
2. Twenty nanoliter of compounds, positive control Aprotinin (50 uM final concentration), or neutral control DMSO were transferred to the assay plates. Compounds in counter-screen assays were tested at 11 concentrations, 1:3 dilution points from 25 uM to 0.42 nM.
3. The assay plates were incubated in the dark for 15 min.
4. After incubation, 2 uL of 0.625 uM substrate (Ac-DE-[Lys(5-TAMRA)]-EE-[Abu-psi(COO)Ala]-S-[Lys(ECLIPSE-7)]-amide) in assay buffer (for NS3-4A assay) was added using the Kalypsys Pintool Station.
5-7. Plates were immediately read at time 0 then covered with stainless steel gasket lids and incubated for 15 min at room temperature in the dark. Fluorescence intensity in the assay plates were again read after incubation using the ViewLux imager equipped with Tamara fluorescence optics. The change in fluorescence intensity over the 15-min reaction period was normalized against DMSO and inhibitor controls as described below.
[…]
(In general: The purpose of a counterscreen is to sort out artefacts and off-target activity.)
Regarding `CCOc1ccc(N(Cc2ccccc2)C(=O)c2nc(S(C)(=O)=O)ncc2Cl)cc1`, the “activity change, negative = inhibition” value is -14.7% (inactive).
Still for that read-out and setting: under `CCOc1ccc(NC(=O)c2c(NC(=O)Cc3ccccc3)sc3c2CCC(C)C3)cc1` (stereo unspecified) stands 107% (inactive); under `O=C(O)c1cccc(-n2[nH]c(-c3ccccc3)cc2=O)c1`, 106% (inactive).
Take `C[C@@H]1O[C@@H](O[C@@H]2[C@@H](O)[C@H](OCCc3ccc(O)c(O)c3)O[C@H](CO[C@@H]3O[C@H](CO)[C@@H](O)[C@H](O)[C@H]3O)[C@H]2OC(=O)/C=C/c2ccc(O)c(O)c2)[C@H](O)[C@H](O)[C@H]1O`: the result was inactive.
Still for that read-out and setting: next, `CC1=C(/C=C/C(C)=C/C=C/C(C)=C/C=C/C=C(C)/C=C/C=C(C)/C=C/C2=C(C)CCCC2(C)C)C(C)(C)CCC1`: “inactive”.
On to `CO[C@]1(NC(=O)CSC(F)F)C(=O)N2C(C(=O)O)=C(CSc3nnnn3CCO)CO[C@H]21`, for which the “activity change, negative = inhibition” value is -9.29% (inactive).
As to `N#CSc1cc(SC#N)c(N)nc1N`, the result was inactive.
Turning to `C=CC(=O)c1ccc2ccccc2c1`, the outcome was inactive.
As to `C[C@@H]1C[C@@H](O)[C@@]23CO[C@]2(CO)C[C@@H](O)CC3[C@@]12CC(c1ccoc1)OC2=O` (stereo partly specified), the Potency is 11.3 µM (active).
On the same count and under the same terms, under `COC([CH2][Hg])CNC(=O)c1ccccc1OCC(=O)O` (stereo unspecified) stands 1.63 µM (active).
Consider `C=Cc1c(C)c2cc3nc(cc4[nH]c(cc5nc(cc1[nH]2)C(C)=C5CCC(=O)O)c(CCC(=O)OC)c4C)[C@@]1(C)C3=CC=C(C(=O)OC)[C@H]1C(=O)OC`, for which the call was inactive.
For `CCOc1ccc(NC(=O)c2c(NC(=O)Cc3ccccc3)sc3c2CCCCC3)cc1`, the “activity change, negative = inhibition” value was 87% (inactive).
For the compound `Cn1nnnc1Sc1ncnc2n[nH]c(-c3cccc(S(C)(=O)=O)c3)c12`, the Potency was 316 µM (active).
As for `CC(=O)N[C@@H](C(=O)O[C@H]1CCC(C)(C)[C@@H]2CCC3=C(COC3=O)[C@@]12C)C(C)C`, the “outcome” value is “inactive [at 33.5 µM]”.
On the same count and under the same terms, under `Cc1c(S(=O)(=O)O)oc2c1C(=O)C(=O)c1c-2ccc2c1CCCC2(C)C` stands “inactive”; under `CCC(C)C(=O)OC1C(C)C2(O)C(C=C(CO)CC3(O)C(=O)C(C)=CC32)C2C(C)(C)C12OC(=O)C(C)C` (stereo unspecified), “inactive [at 17.2 µM]”.
